Source: PubChem (National Center for Advancing Translational Sciences (NCATS))
This is a sample that favours compounds with a hit; in the whole collection about 3% have one here.
KCNH2 3.1 inh = inhibitors of human KCNH2 3.1 potassium channel isoform; 340,000 tested, 0.95% active; U2OS KCNH2 3.1, thallium flux FluxOr; active compounds read low; activity change, % (tested at about 1.8 µM); AID 720553;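 active = maximum activity change below -70%; inconclusive = maximum activity change from -70% to -50%; inactive = maximum activity change above -50%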;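 also: thallium influx rate constant from kinetic fluorescence after stimulation buffer; % is scaled to controls: 0 for no effect and ±100 for the full control effect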
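Thallium flux via FluxOr fluorescence (Red40 quencher, 45 min loading) in U2OS cells virally expressing the KCNH2 3.1 isoform (1.77 x 10^8 /mL virus, overnight at 37 C). Rate constants from 2-min kinetic reads post-stimulation, normalised to positive and negative controls.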
KCNH2 WT inh = KCNH2 (human, wildtype) channel inhibition. Q12809. U2OS, BacMam KCNH2, thallium flux FluxOr; active compounds read low. activity change, % at 1.84 µM. 340,000 tested, 0.37% active;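 active = maximum activity change below -70%; inconclusive = maximum activity change between -70% and -50%; inactive = maximum activity change above -50%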; also: % is scaled to controls: 0 for no effect and ±100 for the full control effect
Target sequence (Q12809 whole entry, looked up): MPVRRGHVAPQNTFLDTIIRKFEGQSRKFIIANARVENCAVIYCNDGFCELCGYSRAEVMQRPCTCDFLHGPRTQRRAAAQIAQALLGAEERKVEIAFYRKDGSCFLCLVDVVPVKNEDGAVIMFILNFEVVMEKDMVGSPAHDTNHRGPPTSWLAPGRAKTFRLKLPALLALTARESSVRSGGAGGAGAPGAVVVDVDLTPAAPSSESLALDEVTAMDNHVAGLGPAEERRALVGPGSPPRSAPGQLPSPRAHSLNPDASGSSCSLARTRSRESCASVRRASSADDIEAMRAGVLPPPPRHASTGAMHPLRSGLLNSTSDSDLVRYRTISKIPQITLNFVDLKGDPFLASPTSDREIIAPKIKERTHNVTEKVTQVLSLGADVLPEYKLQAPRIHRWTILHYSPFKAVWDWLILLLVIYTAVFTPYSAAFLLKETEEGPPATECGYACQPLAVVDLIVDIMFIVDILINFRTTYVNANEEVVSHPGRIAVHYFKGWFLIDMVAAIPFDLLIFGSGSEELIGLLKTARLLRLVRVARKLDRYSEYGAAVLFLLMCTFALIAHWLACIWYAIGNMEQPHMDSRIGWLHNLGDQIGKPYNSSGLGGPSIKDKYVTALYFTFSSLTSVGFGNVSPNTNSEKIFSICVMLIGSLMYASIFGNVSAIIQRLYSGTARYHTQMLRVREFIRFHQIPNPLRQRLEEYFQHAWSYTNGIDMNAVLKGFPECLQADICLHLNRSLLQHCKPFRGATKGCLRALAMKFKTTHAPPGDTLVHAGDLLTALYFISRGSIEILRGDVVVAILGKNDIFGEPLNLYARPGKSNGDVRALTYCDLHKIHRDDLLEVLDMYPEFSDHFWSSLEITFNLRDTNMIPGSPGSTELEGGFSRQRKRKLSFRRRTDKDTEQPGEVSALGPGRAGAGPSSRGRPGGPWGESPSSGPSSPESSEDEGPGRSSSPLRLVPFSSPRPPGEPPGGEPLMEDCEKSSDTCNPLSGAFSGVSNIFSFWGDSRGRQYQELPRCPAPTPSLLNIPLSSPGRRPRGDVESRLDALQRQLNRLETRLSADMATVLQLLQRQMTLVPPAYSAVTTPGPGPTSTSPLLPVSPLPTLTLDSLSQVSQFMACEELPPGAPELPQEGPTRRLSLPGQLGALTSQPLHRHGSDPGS
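U2OS cells were transduced with wild-type KCNH2 virus (2.03 x 10^8 / mL) for 4 h at room temperature, then cultured overnight at 37 C. Thallium flux was read with FluxOr dye. Rate constants were normalized to DMSO controls.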
Chronic BCR inh = blocks chronic active B-cell receptor signaling. ABC-DLBCL IkBa-CBG/CBR reporter, luminescence ratio, 4 h. Potency, µM (doses to about 46.1 µM), for the others: top-dose activity change, negative = inhibition, actives largely listed as inhibitors. 340,000 tested, 0.05% active. AID 493014; active = well fitted inhibition curve with a large enough effect in the signal ratio, with a control signal flat, not every such curve was filed as active; inconclusive = small, poorly fitted or top-dose-only effect, or effect the other way, or a change in a side signal; the % refers to the signal ratio;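 also: potency is read from the fitted curve at half-maximal effect; plate controls were basal doxycycline-induced cells for no effect and cells given 10 µM MG132 for full effect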
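Compounds up to 46 uM were incubated four hours with TMD8 cells whose green CBG68 luciferase is fused to IkappaBalpha; red CBR luminescence normalised the signal, and concentration-effect curves were fitted to fusion, red and ratio data.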
ClpP mod = qHTS Assay for Activators of ClpP | purified B. subtilis ClpP, FRET peptide cleavage, 20 min | Potency, µM (series often up to 57.5 µM), for inactives: at the highest dose activity change, negative = active | 340,000 tested, 1.9% active | AID 651965, 2013; active = well fitted falling curve with a large enough effect; inconclusive = small, poorly fitted or top-dose-only effect; inactive = no such curve, though single readings can be large or run the other way; also: potency is read from the fitted curve at half-maximal effect; the source files actives as falling curves though it sought activators and does not explain the sign; nearly all actives have a fitted effect of over 65% in size
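Purified B. subtilis ClpP, 10 microg/mL final in Tris/HCl pH8 with KCl, BSA, glycerol and Tween-20, cleaved an Abz/nitrotyrosine-quenched decapeptide. Fluorescence (ex 320, em 430) was read at 0 and 20 min at room temperature. Delta was normalized to 5.8 microM ADEP and DMSO/no-enzyme controls.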
12-LOX inh = ALOX12 (human) lipoxygenase inhibition; AID 1671190; 580,000 tested, 1.1% active; P18054; purified 12hLO, xylenol orange hydroperoxide absorbance; Potency, µM (series often up to 108 µM), without a hit: at the highest dose activity change, negative = inhibition, usual class: inhibitors; active = well fitted inhibition curve with a large enough effect; inconclusive = small, poorly fitted or top-dose-only effect, or another doubt; inactive = no such curve, though single readings can be large or run the other way; also: potency is read from the fitted curve at half-maximal effect; % is scaled to controls: 0 for no effect and ±100 for the full control effect
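Hydroperoxide product was detected by ferrous iron/xylenol orange as the 573 to 405 nm absorbance ratio. Arachidonic acid at 40 uM (final) was turned over for 30 min at room temperature by 150 nM human 12hLO, pH 7.0 Hepes buffer, after 15 min compound preincubation.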
LDHA inh = blocks human lactate dehydrogenase A; 480,000 tested, 0.15% active; activity change, % (values are at about 110 or 230 µM); AID 1347041; purified LDHA, NADH/diaphorase-resazurin fluorescence; active compounds read low; P00338; in the data active = activity change below about -30%; inconclusive = mostly about -25% to -30%;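 also: plate controls were DMSO wells for no effect and wells without enzyme for full effect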
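Human LDH5 (2 nM) was incubated with 0.06 mM NADH and 0.2 mM pyruvate for 5 min at room temperature in Tris pH 7.4. Remaining NADH was coupled through diaphorase/resazurin, and resorufin fluorescence was read at 0 and 20 min.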
* hit, by the source's call; ? = inconclusive; / = no result given; ! = repeats disagree; [ ] = another dose, or the depositor's remark.

SMILES	KCNH2 3.1 inh	KCNH2 WT inh	Chronic BCR inh	ClpP mod	12-LOX inh	LDHA inh
CC(NC(=O)OCc1ccccc1)C(=O)Oc1cc2oc(=O)cc(-c3ccccc3)c2cc1Cl (stereo not given)	-2	6	?	25µM*	-14%	4
CC(=O)Nc1ccc(NS(=O)(=O)c2ccc3c(c2)oc(=O)n3C)cc1	4	3	0%	0%	8.9µM*	-1
N#Cc1nc(-c2cccs2)oc1N1CCN(c2ccccc2)CC1	7	-5	?	28µM*	21%	3
CCn1c(CCCOc2ccc(Cl)cc2Cl)n[nH]c1=S	-8	0	?	/	25µM*!	-1
CCOC(=O)Cc1c(C)nc2cc(-c3ccc(C(C)(C)C)cc3)[nH]n2c1=O	-7	0	?	32µM*	3%	-1
Fc1ccccc1CN1CCN(c2ncccn2)CC1	-10	-4	8%	0%	0.56µM*	-20
COc1cccc(N2CCN(C(C(=O)O)c3c[nH]c4cc(NC(=O)CCC(=O)O)ccc34)CC2)c1 (stereo not given)	/	/	/	/	?	1
N#Cc1c(N)nc2c(c1-c1ccco1)CCCCC2	0	8	/	-20%	19%	6
O=C(/C(=N/N=C/c1ccc(O)c(O)c1)c1ccccc1)c1ccccc1	-5	4	?	1%	40µM*	7
CCN(CC)CCNC(=O)c1ccc2c(c1)NC(=O)C(CS(=O)(=O)Cc1ccc(F)cc1Cl)N2 (stereo not given)	/	/	3%	28µM*	101%	-6
CCn1cnc2sc(C(=O)Nc3ccccc3OC)c(C)c2c1=O	-6	-8	-2%	-5%	-1%	-9
O=c1[nH]c(=S)[nH]nc1Cc1ccc(Cl)c(Cl)c1	0	3	-1%	/	6.3µM*	-1
Cc1ccc(C(=O)NC(=S)Nc2ccc(CN3CCOCC3)cc2)cc1	-42	1	-7%	0%	35µM*	-2
Cc1cc(C=O)c(C)n1CCc1ccc(Cl)cc1	/	/	/	/	?	-3
Cc1ccc(-c2cc(C(F)F)n3nc(C)c(Br)c3n2)cc1	/	/	/	/	-26%	-34*
Cc1cc(=O)oc2cc(OCCOC(C)C)ccc12	/	/	/	/	-4%	2
N#Cc1ccccc1-c1ccc2ncnc(NCc3cccs3)c2c1	/	/	/	/	13µM*	/
Cc1cc(C)c(OCC(=O)OCCNC(=O)c2cccnc2)c(C)c1	-6	-7	-19%	-3%	?	-10
CC1(C)C(=O)OC(c2cccn2-c2ccc([N+](=O)[O-])cc2)C(C)(C)C1=O (stereo not given)	7	-2	3%	1%	0%	-3
c1cc2c(cc1-c1csc(C3CC3)n1)OCCCO2	/	/	/	/	?	11
COc1ccc(C(=O)O)cc1NC(=S)NC(=O)C(c1ccccc1)c1ccccc1	24	5	-11%	4%	35µM*	1
Cc1ccc(NC(=O)c2cc(N3C(=O)C=CC3=O)ccc2N2CCOCC2)cc1	4	-9	7%	/	10µM*	-10
CCS(=O)(=O)N1CCc2cc(C(=O)Nc3c(C)cc(C)cc3C)ccc21	/	/	/	/	0%	2
Cc1ccc(Cl)cc1N1CCN(C(=O)CNC(=O)NCc2ccc(F)cc2)CC1	/	/	/	/	-21%	9
OC[C@@H]1O[C@H](CNCc2ccc(F)cc2)[C@H](N2CCOCC2)[C@@H]1O	/	/	/	/	28µM*	/
SMILES	KCNH2 3.1 inh	KCNH2 WT inh	Chronic BCR inh	ClpP mod	12-LOX inh	LDHA inh
CC(C)c1cc(C(=O)O)c(O)c(C(C)C)c1	/	/	/	/	?	-2
CC(C)(C)c1nnc(NC(=O)CS(=O)(=O)Cc2ccccc2)s1	-10	1	2%	/	40µM*!	8
COc1ccc(/C=C/C(=O)Oc2ccc3oc4ccccc4c3c2)cc1OC	/	/	/	/	4%	-6
Cc1ccc(NC(=O)Cn2c(-c3ccc(Cl)cc3)nc(C)c(CCO)c2=O)cc1	/	/	/	/	-7%	/
O=C(OCc1ccc(F)cc1)c1cc(S(=O)(=O)N2CCCCC2)ccc1N1CCOCC1	-16	7	8%	1%	-21%	-4
CCOc1cccc(CN2CCCC(C(=O)c3cc(Cl)ccc3OC)C2)c1O (stereo not given)	-115*	-105*	13%	/	-5%	1
COc1ccccc1NS(=O)(=O)c1cccc(NC(=O)Nc2ccccc2)c1	-4	7	?	1%	?	-6
O=C(C1COc2ccccc2O1)N1CCN(c2ccc(F)cc2)CC1 (stereo not given)	40	5	?	-1%	-36%	-2
CCc1cc(=O)oc2cc(OC(C)C(=O)N(C(C)C)C(C)C)ccc12 (stereo not given)	/	/	/	/	1%	0
COCCn1c(-c2ccc(OC(F)(F)C(F)C(F)(F)F)cc2)nc2c1c(=O)[nH]c(=O)n2CC(C)C (stereo not given)	/	-22	9%	28µM*	0%	1
Cc1cc(C)cc(NC(=S)/N=C(\N)Nc2nc(C)c3ccccc3n2)c1	-15	-7	?	-7%	45µM*	-8
CN(C)Cc1c(C(=O)N/N=C/c2ccc(-c3ccccc3)cc2)nnn1-c1nonc1N	-93*	-46	-7%	-4%	12%	-13
O=C1c2ccccc2NC(c2cccc(F)c2)N1Cc1ccco1 (stereo not given)	2	10	-6%	18µM*	?	4
O=C(CC1C=CCC1)NCCc1cccs1 (stereo not given)	/	/	/	/	-17%	4
COCCCN1C(=O)N(Cc2nncn2C(C)C)C(=O)C12CCNCC2	/	/	/	/	18µM*	/
Cc1ccc(-c2cc(Cc3ccccn3)c(=O)[nH]n2)cc1	-159*	-152*	11%	/	8%	-7
CC(CCc1ccccc1)NC(=O)C(=O)Nc1cccc(N2CCCS2(=O)=O)c1 (stereo not given)	/	/	/	/	-20%	-7
O=C1Nc2ccc(-c3ccsc3)cc2C(=O)N2CCN(C(=O)CO)C[C@H]12	/	/	/	/	-16%[176 µM]	/
Cc1cccc(C(=O)NC(=S)NC(C)c2ccccc2)c1 (stereo not given)	12	-1	/	0%	6.3µM*	-2
CSc1ccc(-c2ccc3c(c2)C(=O)N2CC[C@H](NC(=O)c4cccs4)[C@H]2C(=O)N3)cc1	/	/	/	/	5%	/
COc1ccc(-n2nc3ccc(NC(=O)c4ccc(-c5cc(Cl)ccc5Cl)o4)cc3n2)cc1	/	/	/	3%	-9%	-4
CCOc1ccc(/C=N/OCc2c(Cl)cccc2Cl)cc1OC	/	/	/	/	?	0
CCOC(=O)c1c(NC(=O)COc2ccccc2)sc(Cc2ccc3c(c2)OCO3)c1C	/	/	/	/	-4%	3
COc1ccc(CN2C(=O)C3(CCOCC3)CC2c2nnnn2C(C)(C)C)c(OC)c1 (stereo not given)	/	/	/	/	8%	/
